A number with no mark means an inactive call. Inconclusive results are not listed. Where a call stands in place of a potency, no number is given. Active and inactive are the calls of the source. Calls follow the shape of the full dose curve.
Columns and labels:
[1] = target: Acetylcholinesterase (Homo sapiens) (UniProt P22303); assay: Acetylcholinesterase (AChE) small molecule antagonists: colormetric cell-based qHTS assay (AID 1347395); also: nearly all actives have a fitted effect of over 30% in size; also: potency is read from the fitted curve at half-maximal effect
Acetylcholinesterase (Homo sapiens), sequence (P22303 whole entry, looked up): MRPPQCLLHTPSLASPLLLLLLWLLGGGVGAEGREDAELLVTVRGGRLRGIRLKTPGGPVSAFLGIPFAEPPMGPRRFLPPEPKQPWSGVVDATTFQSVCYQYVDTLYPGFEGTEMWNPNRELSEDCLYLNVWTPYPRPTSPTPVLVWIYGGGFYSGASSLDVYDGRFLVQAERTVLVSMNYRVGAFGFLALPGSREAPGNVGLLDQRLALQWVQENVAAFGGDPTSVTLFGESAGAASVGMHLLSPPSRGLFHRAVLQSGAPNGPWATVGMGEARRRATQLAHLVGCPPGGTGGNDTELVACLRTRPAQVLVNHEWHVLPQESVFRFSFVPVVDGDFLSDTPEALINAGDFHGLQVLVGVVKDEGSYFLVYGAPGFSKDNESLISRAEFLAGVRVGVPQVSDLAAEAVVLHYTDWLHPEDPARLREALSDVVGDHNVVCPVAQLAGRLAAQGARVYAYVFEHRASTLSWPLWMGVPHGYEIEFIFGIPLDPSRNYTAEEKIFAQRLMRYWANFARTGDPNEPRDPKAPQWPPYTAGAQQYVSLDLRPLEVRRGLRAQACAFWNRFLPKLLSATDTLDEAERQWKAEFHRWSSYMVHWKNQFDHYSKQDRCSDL
Summary of the method: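 Endogenous AChE of human neuroblastoma SH-SY5Y cells was measured with an Ellman-type DTNB/acetylthiocholine mix. Compound pretreatment lasted 30 min at 37 C; substrate reaction ran 90 min at 37 C.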

[2] = target: Acetylcholinesterase (Homo sapiens) (UniProt P22303); assay: Acetylcholinesterase (AChE) small molecule antagonists: enzyme-based qHTS assay (AID 1347397); settings: Potency: AChE enzyme activity inhibition; outcome: AChE enzyme activity inhibition; also: nearly all actives have a fitted effect of over 55% in size
Summary of the method: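 Tox21 library chemicals are tested in qHTS format against recombinant human AChE. The enzyme, dispensed at 50 mU/mL, sits with compound for 30 min at room temperature. A DTNB–acetylthiocholine cocktail follows, and colour is read after 10 min.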

[3] = target: Acetylcholinesterase (Homo sapiens) (UniProt P22303); assay: Acetylcholinesterase (AChE) small molecule antagonists: enzyme-based qHTS assay with human liver microsomes (AID 1347399); settings: Potency: qHTS inhibition; outcome: qHTS inhibition; also: nearly all actives have a fitted effect of over 60% in size
Summary of the method: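 Recombinant human AChE (50 mU/mL in the enzyme mix) and human liver microsomes (0.25 mg/mL final) were preincubated with compound and NADPH (0.25 mg/mL final) for 30 min at 37 C. Acetylthiocholine/DTNB was then added; thiocholine was read colorimetrically after 10 min at room temperature.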

CN(C(=O)C(Cl)Cl)c1ccc(OC(=O)c2ccco2)cc1
Potency [1]: inactive | Potency [2]: inactive | Potency [3]: inactive

O=C1C=CC(=O)N1c1ccc(Cc2ccc(N3C(=O)C=CC3=O)cc2)cc1
Potency [1]: inactive | Potency [2]: inactive | Potency [3]: inactive

OCc1c[nH]c2ccccc12
Potency [1]: inactive | Potency [2]: inactive | Potency [3]: inactive

C[C@@H](CN(C)C)CN1c2ccccc2Sc2ccccc21
Potency [1]: inactive | Potency [2]: inactive | Potency [3]: inactive

O=C(CCN1CCC(c2ccccc2)C1)c1ccc2c(c1)OCCO2 (stereo not given)
Potency [1]: 30.9 µM (active) | Potency [2]: inactive | Potency [3]: inactive

CC1=NN(c2cccc(S(=O)(=O)O)c2)C(=O)C1
Potency [1]: inactive | Potency [2]: inactive | Potency [3]: inactive

CCc1nccnc1C
Potency [1]: inactive | Potency [2]: inactive | Potency [3]: inactive

CCCCOc1cc(C(=O)OCCN(CC)CC)ccc1N
Potency [1]: inactive | Potency [2]: inactive | Potency [3]: inactive

CC[C@@H](N)CO
Potency [1]: inactive | Potency [2]: inactive | Potency [3]: inactive

Nc1nc(=O)n([C@@H]2O[C@H](CO)[C@@H](O)[C@@H]2F)cc1I
Potency [1]: inactive | Potency [2]: inactive | Potency [3]: inactive

CCN(CCCCOC(=O)c1ccc(OC)c(OC)c1)C(C)Cc1ccc(OC)cc1 (stereo not given)
Potency [1]: 17.4 µM (active) | Potency [2]: inactive | Potency [3]: inactive

O=C1CCC(=O)N1Cl
Potency [1]: inactive | Potency [2]: inactive | Potency [3]: inactive

COC(=O)CC(C(C)=O)C(=O)OC (stereo not given)
Potency [1]: inactive | Potency [2]: inactive | Potency [3]: inactive

CN1CCN(CCC(=O)N2c3ccccc3Sc3ccc(C(F)(F)F)cc32)CC1
Potency [1]: inactive | Potency [2]: inactive | Potency [3]: inactive

CCOC(=O)CC(C)C
Potency [1]: inactive | Potency [2]: inactive | Potency [3]: inactive

COC(=O)C(c1ccccc1Cl)N1CCc2sccc2C1 (stereo not given)
Potency [1]: inactive | Potency [2]: inactive | Potency [3]: inactive

OCCN1CCN(CCCN2c3ccccc3Sc3ccc(Cl)cc32)CC1
Potency [1]: inactive | Potency [2]: inactive | Potency [3]: inactive

CC(C(O)c1ccc(O)cc1)N1CCC(Cc2ccccc2)CC1 (stereo not given)
Potency [1]: inactive | Potency [2]: inactive | Potency [3]: inactive

O=C(CN1CCN(Cc2ccc3c(c2)OCO3)CC1)N1c2ccccc2Sc2ccccc21
Potency [1]: inactive | Potency [2]: inactive | Potency [3]: inactive

C=CC(=O)NCOCC(C)C
Potency [1]: inactive | Potency [2]: inactive | Potency [3]: inactive

Reference: PubChem BioAssay (Tox21)
